Compound activity from PubChem BioAssay.
aSyn UTR act = Activators working through SNCA 5'UTR binding (MLPCN); AID 1814; actives 7.1% (n = 300,000); alpha-synuclein 5'UTR reporter, activators screen; activity score, % (tested at 7.5 µM), hits read low; in the data active = activity score below about -60%
Numbers stand for hits; i = inactive. Not all results are given here.

SMILES | aSyn UTR act
CCOC(=O)c1ccc(NC(=O)N2CCCCC2)cc1 | -91.9
COCCNC(=O)c1cc2sc3ccccc3c2s1 | -175
COc1ccccc1/C=C/C(=O)Nc1ccc2c(c1)CCC2 | -151.0
CCOc1ccc(N=C(/C(C(=O)C(=O)N2CCOCC2)=C(\O)c2ccccc2)c2ccccc2)cc1 | -151
C=CC(C)(C)c1c(O)c(CC=C(C)C)c(O)c2c(=O)c3ccc(O)c(O)c3oc12 | i
O=C(Nc1ccc2cccnc2c1)c1ccc(Br)cc1 | -64.6
Cc1nn(C)c(C)c1CNC(=O)Nc1ccc2c(c1)OCO2 | -72.1
O=C(COc1ccccc1)NCCSCc1ccccc1Cl | -64
COc1ccc(C(=O)C(CN2CCCC2)c2ccccc2)cc1 (stereo not drawn) | -112.5
CN1CCN(/N=C/c2ccc(Br)cc2)CC1 | -118
Cc1cc([N+](=O)[O-])ccc1-c1ccc(C2Nc3ccccc3C(=O)N2O)o1 (stereo not drawn) | i
Cc1cc2oc(=O)cc(COC(=O)c3n[nH]c4ccccc34)c2cc1C | -133.6
COc1cccc(C(=O)Nc2ccc3c(c2)C(=O)c2ccccc2C3=O)c1 | -164
Cc1csc(NC(=O)c2ccoc2C)n1 | -190.7
COc1ccc(OC)c2c1C(=O)C(Cl)=C(Cl)C2=O | -89
O=C(Nc1ccc(CN2CCCCC2)cc1)c1sc2ccccc2c1Cl | -158.7
CN1CCN(c2ccc(-c3ccnn3C(=O)Nc3ccccc3)cc2)CC1 | -72
CSc1ccc(/C=N/NC(=O)c2ccccc2Cl)cc1 | -109
COc1ccccc1C(=O)O/N=C(\N)c1ccccc1Cl | -139
O=S(=O)(c1ccc(NC(=S)Nc2ccc3c(c2)OCO3)cc1)N1CCOCC1 | -227
CC(=O)c1ccc(N(C(=O)Cc2c[nH]c3ccccc23)C(C(=O)NC2CCCCC2)c2cccs2)cc1 (stereo not drawn) | -83.7
CCOC(=O)c1ccc(NC(=O)c2cccc(S(=O)(=O)N3c4ccccc4CC3C)c2)s1 (stereo not drawn) | i
O=c1[nH]c(-c2ccco2)nc2sc3c(c12)CCCC3 | -125.5
CN(C)c1ccc(/C=N/NC(=O)c2ccccc2)cc1 | -120
Cc1ccc(OCC(=O)c2ccc3c(c2)CCCC3)cc1C | -84
SMILES | aSyn UTR act
Cc1sc(NC(=O)c2ccccc2F)c(CN2CCCCC2)c1C | -124
CN(C)c1ccc(-c2ccc3c(=O)c4ccccc4n(C)c3c2)cn1 | -105.9
COc1ccccc1NC(=O)CSc1nnc(-c2ccccn2)o1 | -66
COc1ccc(NC(=O)c2onc(C)c2Cl)cc1 | -123.6
Cc1nc2ccc(NC(=O)c3ccc4ccccc4n3)cc2s1 | -71
C[C@H]1COC2=C1C(=O)C(=O)c1c2ccc2c1CCCC2(C)C | i
O=C(Nc1ccc(CN2CCOCC2)cc1)c1ccc(Cl)cc1 | -207
O=C(Nc1ccc(Cl)c(Cl)c1)c1ccc(Cl)c(Cl)c1 | -101.7
CC(C)c1ccc(C2C3=C(COC3=O)Nc3cc4c(cc32)OCO4)cc1 (stereo not drawn) | i
O=C(Nc1cccc(O)c1)c1ccc(Br)cc1 | -181.2
C=CCn1c(=S)[nH]c2cc(-c3ccccc3)sc2c1=O | -76.9
CCOc1ccc2c(c1)nc(SCC(=O)c1cccs1)n2C | -67
C=CCn1c(=NC(=O)c2ccco2)sc2cc(C(=O)OC)ccc21 | -76.6
Cc1ccc(NC(=O)Nc2ccc(F)c(Cl)c2)cc1 | -165
CC(=O)N1CCC(=NNC(=O)c2cccs2)CC1 | -115
Cc1c(/C=N/Nc2ccc(C(=O)O)cc2)c2ccccc2n1C | -118.8
O=C(NNC(=O)c1cccs1)c1ccc2ccccc2c1 | -71
Clc1ccccc1CSc1nc2ccncc2[nH]1 | -79
O=S(=O)(c1ccc(Cl)cc1)N1CCN(Cc2ccc(O)c3ncccc23)CC1 | i
CC(=O)c1cccc(Nc2nc(-c3cccc([N+](=O)[O-])c3)cs2)c1 | -222
Cc1cc(Br)ccc1NC(=O)CNC(=O)Cn1ncc(Cl)c(Cl)c1=O | i
CC(=O)CCC(=O)NCCc1ccccc1F | -63.5
Cc1ccc(C(=O)CC(=O)c2cc(Cl)ccc2O)cc1 | -151.4
O=C(NCc1ccco1)c1cc(-c2cccc(Cl)c2)on1 | -92
COc1cc(C=O)ccc1OCc1ccccc1Br | -202
SMILES | aSyn UTR act
COc1cccc(C(=O)Nc2ccccc2F)c1 | -73.1
Cc1cccnc1Nc1nc(-c2ccc(F)cc2)cs1 | -226.2
CC(C)CNC(=S)NC(=O)c1ccc(F)cc1 | -150.1
CC1=CN2C(=N)/C(=C/c3ccc(Sc4ccc(C)cc4)o3)C(=O)N=C2S1 | -77.6
O=C(O)c1ccc(N/N=C/C=C/c2ccccc2[N+](=O)[O-])cc1 | -127
C/C(=N\NC(=O)c1nc2ccccn2c1C)c1ccco1 | -135
CCOc1cccc(C(=O)Nc2nccs2)c1 | -172.7
N#C/C(=C\C=C\c1ccccc1[N+](=O)[O-])C(=O)NCc1ccccc1 | -291
CCc1ccc(NC(=O)N2CCCCCC2)cc1 | -123.6
CCOC(=O)N1CC=C2C(C#N)=C(N)C(C#N)(C#N)[C@H](c3ccccc3OCC)[C@H]2C1 | -90
CC1CCCCN1C(=O)C1CC(c2ccc(F)cc2)=NO1 (stereo not drawn) | -88.7
CCOC(=O)c1ccc(NC(=O)C23CCC(C)(C(=O)O2)C3(C)C)cc1 (stereo not drawn) | -106
Cc1c(C(=O)N(C)c2ccc(Cl)cc2)cnn1-c1ccccc1 | -64
COC(=O)c1ccc2c(c1)C(=O)/C(=C/c1ccc(O)cc1)O2 | -118.2
COc1ccccc1C(=O)COC(=O)c1ccc(N(C)C)cc1 | -218.5
O=C(O)c1ccccc1-c1csc(-c2ccccc2)n1 | -118.2
COc1ccc(-c2nc(SCc3ccccc3)n(C(=O)c3ccco3)n2)cc1 | -80.5
O=C(Nc1nnc(-c2ccco2)s1)C1CCCCC1 | -95
O=C(NC1=NCCS1)c1cc(-c2ccc(-c3ccccc3)cc2)nc2ccccc12 | -88.2
COc1ccccc1CN=c1c([N+](=O)[O-])nn(-c2ccc3c(c2)OCCO3)n1O | -131.9
Cc1cccc(-c2nc(C#N)c(NC3CCCCC3)o2)c1 | -171
Cc1cc(C(=O)N/N=C/c2c[nH]c3ccccc23)cs1 | -73.8
Oc1ccc(-c2nc3ccc4ccccc4c3c3c2CCC3)cc1O | -151.2
Cc1ccc(N=Cc2sccc2C)cc1C | -111
COc1ccc(C2=C(C=O)Cc3ccccc3O2)cc1 | i
SMILES | aSyn UTR act
CCCn1c(NC(=O)c2ccc([N+](=O)[O-])o2)nc2ccccc21 | -88
COc1ccc(NC(=O)Nc2ccc(F)c(Cl)c2)cc1 | -140
C#C[C@]1(O)CC[C@H]2[C@@H]3CCc4cc(OC)ccc4[C@H]3CC[C@@]21C | -70
COc1cccc(C(=O)NC(=O)Nc2cc(C)on2)c1 | -94
O=C(Nc1nc2cc3c(cc2s1)OCO3)c1ccco1 | i
COc1ccc(NC(=O)Nc2cc3oc4ccccc4c3cc2OC)cc1 | -152
CCOC(=O)c1cc(=O)n2c(nc3ccccc32)[nH]1 | -99.1
O=C(c1ccccc1)c1nn(-c2ccc(Cl)cc2)c(=O)cc1C(F)(F)F | -219
Cc1ccc(NC(=O)Nc2ccc3c(c2)nnn3C)cc1C | -66.5
CN(C)C(=S)Nc1ccc2ccccc2c1 | -66.6
CCOC(=O)c1cc2c(s1)-c1c(C)cccc1OC2 | -164
CC(=O)c1sc(N/N=C/c2cccc(O)c2)nc1C | -338
O=C(NC(=S)NNC(=O)c1cnccn1)c1ccc(F)cc1 | i
COc1ccc(C2CC(=O)c3ccccc3O2)cc1 (stereo not drawn) | -147.5
CC(=O)/C=C/c1ccccc1Oc1c(F)c(F)nc(F)c1F | -94
COc1ccc2[nH]c3c(=O)n4c(nc3c2c1)SCCC4 | -92
